Data as given in PubChem BioAssay (EPA / NIEHS).
Inconclusive results are not listed. Active and inactive are the calls of the source. Rule for the calls: active = hit-call score of the fitted dose curve at least 0.9, where 1 is the maximum; inconclusive = response in the unintended direction; inactive = score below 0.9.

Assays:
[1] = target: human Endothelin Receptor Type B (ETB), EDNRB (gene 1910) (UniProt P24530); assay: NVS_GPCR_hETB: NovaScreen (NVS) G Protein-Coupled Receptor Assay for human Endothelin Receptor Type B (ETB) (AID 2283267)
Chain of human Endothelin Receptor Type B (ETB), EDNRB (gene 1910) (P24530 whole entry, looked up): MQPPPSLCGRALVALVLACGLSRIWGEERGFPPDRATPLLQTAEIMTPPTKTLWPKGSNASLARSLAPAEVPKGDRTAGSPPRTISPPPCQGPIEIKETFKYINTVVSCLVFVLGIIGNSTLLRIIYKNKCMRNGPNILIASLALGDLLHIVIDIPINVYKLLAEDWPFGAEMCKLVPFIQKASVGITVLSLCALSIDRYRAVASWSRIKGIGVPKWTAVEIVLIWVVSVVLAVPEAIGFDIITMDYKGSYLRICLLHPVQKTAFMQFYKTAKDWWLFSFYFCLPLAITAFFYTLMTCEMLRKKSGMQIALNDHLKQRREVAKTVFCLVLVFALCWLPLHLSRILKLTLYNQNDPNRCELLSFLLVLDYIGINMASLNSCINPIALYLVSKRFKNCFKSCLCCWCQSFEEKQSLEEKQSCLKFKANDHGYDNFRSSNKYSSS
Experimental: NVS_GPCR_hETB is a biochemical, single-readout assay that uses extracted gene-proteins from Human astrocytoma cells in a cell-free assay. Measurements were taken 4 hours after chemical dosing in a 96-well plate.NVS_GPCR_hETB is one of one assay component(s) measured or calculated from the NVS_GPCR_hETB assay. It is designed to make measurements of radioligand binding, a form of binding reporter, as detected with scintillation counting signals by Filter-based radiodetection technology.Data from the assay component NVS_GPCR_hETB was analyzed into 1 assay endpoint. This assay endpoint, NVS_GPCR_hETB, was analyzed in the positive analysis fitting direction relative to DMSO as the negative control and baseline of activity. […] Furthermore, this assay endpoint can be referred to as a primary readout, because the performed assay has only produced 1 assay endpoint. […]
Binding assays used specific radioligands (tritiated, iodinated) with non-radioactive competitive displacement ligands in agonist or antagonist protocols (as indicated) and various reference compounds and inhibitors to titrate specific binding to receptors and transporters. Most enzyme assays (CYPs, kinases, phosphatases, proteases, HDACs) used recombinant protein and specific substrates (fluorescence mostly, some colorimetric and radioactive) and inhibitors, followed by a biochemical separation of substrate and product. […]

[2] = target: human Neuropeptide Receptor Y1 (NPY1), NPY1R (gene 4886) (UniProt P25929); assay: NVS_GPCR_hNPY1: NovaScreen (NVS) G Protein-Coupled Receptor Assay for human Neuropeptide Receptor Y1 (NPY1) (AID 2283276)
Chain of human Neuropeptide Receptor Y1 (NPY1), NPY1R (gene 4886) (P25929 whole entry, looked up): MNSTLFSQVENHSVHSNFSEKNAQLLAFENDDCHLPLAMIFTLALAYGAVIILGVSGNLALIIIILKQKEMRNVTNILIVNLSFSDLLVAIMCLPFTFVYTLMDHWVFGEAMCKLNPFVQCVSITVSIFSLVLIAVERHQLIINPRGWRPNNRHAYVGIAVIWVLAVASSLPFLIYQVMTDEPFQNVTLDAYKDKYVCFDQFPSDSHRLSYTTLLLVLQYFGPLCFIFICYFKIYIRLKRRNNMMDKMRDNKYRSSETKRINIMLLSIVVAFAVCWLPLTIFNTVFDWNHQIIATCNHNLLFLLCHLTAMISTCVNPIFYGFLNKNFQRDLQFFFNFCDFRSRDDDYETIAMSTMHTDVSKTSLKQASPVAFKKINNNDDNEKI
In short: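 Cell-free radioligand binding using receptor extracted from SK-N-MC cells, 1 h incubation, filter-based scintillation counting. Primary screen single concentration 25 uM in duplicate; actives followed in concentration series. Loss of bound signal scored versus DMSO.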

Compound	outcome [1]	outcome [2]
Oc1ccc(Cl)cc1Cc1ccccc1	inactive	inactive
O=C1c2ccccc2C(=O)N1SC(Cl)(Cl)Cl	inactive	–
